Vif-APOBEC3F blk = qHTS for Inhibitors of Vif-A3F Interactions: qHTS; HeLa A3F-eYFP + Vif (tagged APOBEC3F with the HIV-1 protein that degrades it), YFP fluorescence increase; actives 0.2% (n = 390,000); Potency, µM (highest dose often 46.1 µM), for inactives: top-dose activity, negative = active; AID 602313, 2012; note: potency is the fitted concentration of half-maximal effect; % of control where 0% means no effect; nearly all actives have a fitted effect of over 65% in size
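HeLa cells stably expressing A3F-eYFP plus Vif, plated and incubated overnight at 37 deg C, then exposed to compounds overnight at 37 deg C. Blocked degradation read as raised yellow fluorescence (Ex 488/Em 500-530).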
PINK1 modulator = A Quantitative High throughput Screen to Identify Chemical Modulators of PINK1 Expression; PINK1 immunofluorescence, high-content cytometry, 24 h; Potency, µM (doses to about 76.6 µM), for inactives: at the highest dose activation (PINK1 increase), most hits filed as activators; actives 0.2% (n = 410,000); AID 624263, 2012; active = well fitted activation curve with a large enough effect; inconclusive = small, poorly fitted or top-dose-only effect; cell line not stated here; note: potency is the fitted concentration of half-maximal effect; % of control where 0% means no effect; nearly all actives have a fitted effect of over 65% in size
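Stable cell line treated 24 h with compounds at 5 concentrations (CCCP controls), then fixed and immunostained for PINK1 plus nuclear and cell stains; PINK1 immunofluorescence quantified by laser-scanning microplate cytometry.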
TRPML1 inh = qHTS for Inhibitors of the Human Mucolipin Transient Receptor Potential 1 (TRPML1); Mucolipin-1 (Homo sapiens), Q9GZU1; TRPML1-inducible cells, Ca2+ dye fluorescence, FDSS; stronger effect = lower value; inhibition of EC80 agonist-evoked calcium signal; activity change, negative = inhibition, % (test concentration not listed); actives 0.02% (n = 390,000); AID 624415, 2012; in the data active = activity change below about -50%; inconclusive = between about -30% and that limit;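 note: stimulus is agonist 54-4 at its EC80 concentration; % is set by controls: 0 for no effect and ±100 for the full control effect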
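Calcium fluorescence in TRPML1-DL cells induced overnight with Tet: a 110 s read after compound pin addition, then a 110 s antagonist read after challenge with 54-4 at 4 uM final (EC80).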
TRPML1 ag = qHTS for Agonists of the Human Mucolipin Transient Receptor Potential 1 (TRPML1); Mucolipin-1 (Homo sapiens), Q9GZU1; TRPML1-expressing cells, Ca2+ dye fluorescence, FDSS; activation, % (test concentration not listed); actives 0.12% (n = 410,000); AID 624414, 2012; in the data active = activation above about 50%; inconclusive = mostly about 30% to 49%; note: 0% is about no effect
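TRPML1-DL cells, Tet-induced overnight (~16 h, 37 degrees C), loaded 45-90 min at room temperature with Ca8 no-wash calcium dye plus quencher. FDSS fluorescence: 10 s baseline, compound pin-transfer, 110 s agonist read, then EC80 54-4 (4uM final) and 110 s antagonist read.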
Vif-A3G inh = qHTS for Inhibitors of Vif-A3G Interactions: qHTS | DNA dC->dU-editing enzyme APOBEC-3G (Homo sapiens), Q9HC16 | HeLa A3G-eYFP + Vif (tagged APOBEC3G with the HIV-1 protein that degrades it), YFP fluorescence, overnight | Potency, µM (highest dose often 46.1 µM), inactives show at the highest dose activity, negative = active, hits mostly inhibitors | actives 0.076% (n = 410,000); note: potency is the fitted concentration of half-maximal effect; % is set by controls: 0 for no effect and ±100 for the full control effect; nearly all actives have a fitted effect of over 60% in size
Target sequence (Q9HC16 whole entry, looked up): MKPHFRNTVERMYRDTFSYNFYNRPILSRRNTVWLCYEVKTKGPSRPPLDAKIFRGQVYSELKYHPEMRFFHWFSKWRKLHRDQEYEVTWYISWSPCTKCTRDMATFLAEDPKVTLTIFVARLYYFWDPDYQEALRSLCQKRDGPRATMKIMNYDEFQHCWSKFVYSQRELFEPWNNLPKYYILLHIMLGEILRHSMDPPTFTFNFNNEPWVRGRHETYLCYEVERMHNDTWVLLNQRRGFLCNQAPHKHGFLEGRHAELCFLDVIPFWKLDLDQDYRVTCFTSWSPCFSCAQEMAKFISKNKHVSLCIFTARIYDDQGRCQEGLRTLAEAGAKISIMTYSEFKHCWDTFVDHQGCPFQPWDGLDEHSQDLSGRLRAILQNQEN
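HeLa cells stably expressing Vif and C-terminally eYFP-tagged A3G, seeded overnight at 37 deg C, then exposed to compound by pintool overnight at 37 deg C. Rise in yellow fluorescence (Ex 488/Em 500-530, Acumen) marks blocked Vif-driven A3G degradation.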
The depositor's hits bear a star; ? = inconclusive; nt = no result given. Rows were chosen to be rich in hits. Some 0.52% of all compounds tested hit in one or more screens of this group. Unless noted, calls come from the whole dose curve; as a rule, active = well fitted curve in the direction sought with a large enough effect; inconclusive = small, poorly fitted or top-dose-only effect, or another doubt; inactive = no such curve, though single readings can be large; an effect the other way counts as inactive or inconclusive.

SMILES	Vif-APOBEC3F blk	PINK1 modulator	TRPML1 inh	TRPML1 ag	Vif-A3G inh
O=C1c2cccc3c(N4CCCCC4)ccc(c23)C(=O)N1c1cccc(O)c1	4µM*	5%	-16	88*	?
CCCCN(C)CCCNC(=O)Cn1ncc2c3ccccc3n(Cc3ccccc3F)c2c1=O	?	0%	-18	1	-4%
Fc1ccc2c(c1)-c1c(cnc3cc(-c4ccc(Cl)cc4)nn13)CO2	-10%	1%	-19	0	-2%
CSc1nsc(/C=C/Nc2ccc(C)cc2)c1C#N	?	15%	-16	0	13µM*
CCCOc1ccc(N)cc1N	22µM*	18%	-25	0	?
COc1ccc(NC(=O)N2CC3(CCN(C(=O)c4ccc(OC)cc4)CC3)C2)cc1	nt	0%	nt	nt	nt
O=[N+]([O-])c1c(Nc2ccccc2)ccc2nonc12	1%	-3%	-9	3	-2%
CCCCCCCCCCCCCCCCCCN(CCCCCCCCCCCCCCCCCC)c1ccc(/C=C/c2ccnc3ccccc23)cc1	nt	nt	nt	0	-2%
O=C(O)c1ccc(C(S(=O)(=O)c2ccccc2)S(=O)(=O)c2ccccc2)cc1	0%	0%	-9	0	-1%
COc1ccc(CCNc2ncnc3c2c(-c2ccccc2)cn3-c2cccc(Cl)c2)cc1OC	1%	2%	-3	74*	4%
COC(=O)C1=C(C)N(Cc2ccco2)C(=O)/C1=C\c1ccc([N+](=O)[O-])cc1	3.2µM*	2%	-1	5	?
Cc1c(C(=O)NCc2ccccc2)sc2nc3n(c(=O)c12)CCC3	2%	4%	3	0	2%
CCC(/C=C1\Sc2ccc(OC)cc2N1CC)=C\c1sc2ccc(OC)cc2[n+]1CCCS(=O)(=O)[O-]	2%	19%	-16	2	4%
CN(C)CCNc1ccc2ncn3c4ccc(O)cc4c(=O)c1c23	25µM*	-2%	-8	13	?
CN(C)c1ccc(C=C2SC(=S)NC2=O)cc1	?	3%	5	?	10µM*
O=C(COC(=O)c1ccccn1)Nc1ccccc1OC(F)F	?	1%	-27	0	-4%
Cc1ncoc1C(=O)N1CCCC(C(=O)Nc2cccc(-c3ccc(F)cc3)c2)C1 (centres undefined)	3%	6%	-8	53*	-1%
O=[N+]([O-])c1ccc(C=CC=Cc2ccccc2)cc1	-13%	32µM*	-2	1	-7%
Cc1n[nH]c(C)c1N1C(=O)c2cccc3c(N4CCCCCC4)ccc(c23)C1=O	?	1%	-8	61*	?
CCOc1cc(/C=C2/C(=N)N3C(=NC2=O)SN=C3S(C)(=O)=O)ccc1OC(=O)c1ccco1	13µM*	0%	15	1	-7%
CCC(C)n1c(NC(=O)c2ccccc2)c(C#N)c2nc3ccccc3nc21 (centres undefined)	32µM*	?	-17	1	?
CCN(CC)S(=O)(=O)c1cc([N+](=O)[O-])ccc1N=Nc1c(O)[nH]c2ccccc12	13µM*	11µM*	18	0	-13%
C/C(O)=C/c1nc2ccccc2[nH]c1=O	4%	12%	-8	0	-5%
COC(=O)C1=C(CSc2nc3ccccc3s2)NC(=O)NC1c1ccc(F)cc1 (centres undefined)	-15%	3%	28	1	-4%
Cc1cc(C)n2c(Nc3cccc(C(F)(F)F)c3)c(-c3ccsc3)nc2n1	4%	-1%	10	0	4%
O=[N+]([O-])c1ccc(O)c(/C=N/NC(=S)Nc2ccc(Cl)cc2Cl)c1	?	40µM*	7	1	-6%
CC(C)CC[n+]1ccccc1/C=C/c1ccc(N(C)C)cc1	7.9µM*	32µM*	-1	?	10µM*
CCCOc1ccc(C(=O)NC(=S)N2CCN(c3cc4c(cc3F)c(=O)c(C(=O)O)cn4CC)CC2)cc1	10%	35µM*	14	0	1%
O=c1[nH]cnc2n[nH]nc12	nt	nt	nt	0	?
CCOC(=O)C1CCCN(C(=O)c2ccc3c(c2)C(C)(C)CCC3(C)C)CC1 (centres undefined)	nt	17%	nt	-1	-17%

High-throughput results (PubChem)
